Reference: ChEMBL document CHEMBL1961873, “Compounds: GSK PKIS; Assays: Nanosyn kinase panel” (2012)

What was measured:
[1] = target: Sphingosine kinase 1 (Homo sapiens) (UniProt Q9NYA1); conditions: at 1 µM;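 further: mean SPHK1 inhibition value reported from the GSK PKIS kinase panel screen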
[2] = target: T1, Sphingosine kinase 2 (Homo sapiens) (UniProt Q9NRA0); conditions: at 0.1 µM
T1 sequence (whole entry): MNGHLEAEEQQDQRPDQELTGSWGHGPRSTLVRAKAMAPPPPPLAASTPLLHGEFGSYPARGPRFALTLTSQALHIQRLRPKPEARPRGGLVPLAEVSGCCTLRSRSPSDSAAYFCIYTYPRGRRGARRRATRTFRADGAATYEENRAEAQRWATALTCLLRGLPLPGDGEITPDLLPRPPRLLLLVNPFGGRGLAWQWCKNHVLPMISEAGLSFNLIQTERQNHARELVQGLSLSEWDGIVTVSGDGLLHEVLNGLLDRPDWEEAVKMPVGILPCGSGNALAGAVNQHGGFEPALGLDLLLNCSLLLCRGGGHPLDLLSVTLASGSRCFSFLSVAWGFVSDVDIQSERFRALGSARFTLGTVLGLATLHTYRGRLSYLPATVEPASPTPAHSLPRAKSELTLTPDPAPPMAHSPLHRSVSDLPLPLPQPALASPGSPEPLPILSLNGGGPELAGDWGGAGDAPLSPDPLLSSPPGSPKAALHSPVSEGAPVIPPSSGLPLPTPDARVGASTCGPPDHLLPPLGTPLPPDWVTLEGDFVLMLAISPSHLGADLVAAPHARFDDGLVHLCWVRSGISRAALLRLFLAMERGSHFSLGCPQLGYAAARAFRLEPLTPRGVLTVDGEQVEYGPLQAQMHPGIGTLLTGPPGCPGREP

[3] = target: T1, Sphingosine kinase 2 (Homo sapiens); conditions: at 1 µM
[4] = target: Casein kinase II subunit alpha (Homo sapiens) (UniProt P68400); conditions: at 0.1 µM
Chain of Casein kinase II subunit alpha (Homo sapiens) (P68400 whole entry, looked up): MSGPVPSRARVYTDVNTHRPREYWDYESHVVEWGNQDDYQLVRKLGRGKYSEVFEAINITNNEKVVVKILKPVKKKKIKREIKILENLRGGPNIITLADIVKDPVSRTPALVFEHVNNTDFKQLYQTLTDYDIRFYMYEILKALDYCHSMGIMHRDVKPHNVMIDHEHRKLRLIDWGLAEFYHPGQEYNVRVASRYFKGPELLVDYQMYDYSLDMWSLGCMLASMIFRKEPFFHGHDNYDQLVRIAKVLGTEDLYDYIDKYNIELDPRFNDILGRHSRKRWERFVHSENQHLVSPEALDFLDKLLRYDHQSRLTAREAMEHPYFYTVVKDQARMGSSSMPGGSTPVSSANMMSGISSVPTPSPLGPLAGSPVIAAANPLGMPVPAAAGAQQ

[5] = target: Casein kinase II subunit alpha (Homo sapiens) (UniProt P68400); conditions: at 1 µM
[6] = target: T2, Inhibitor of nuclear factor kappa-B kinase subunit alpha (Homo sapiens) (UniProt O15111); conditions: at 0.1 µM;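 further: mean percent inhibition from GSK PKIS profiling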
T2 sequence (whole entry): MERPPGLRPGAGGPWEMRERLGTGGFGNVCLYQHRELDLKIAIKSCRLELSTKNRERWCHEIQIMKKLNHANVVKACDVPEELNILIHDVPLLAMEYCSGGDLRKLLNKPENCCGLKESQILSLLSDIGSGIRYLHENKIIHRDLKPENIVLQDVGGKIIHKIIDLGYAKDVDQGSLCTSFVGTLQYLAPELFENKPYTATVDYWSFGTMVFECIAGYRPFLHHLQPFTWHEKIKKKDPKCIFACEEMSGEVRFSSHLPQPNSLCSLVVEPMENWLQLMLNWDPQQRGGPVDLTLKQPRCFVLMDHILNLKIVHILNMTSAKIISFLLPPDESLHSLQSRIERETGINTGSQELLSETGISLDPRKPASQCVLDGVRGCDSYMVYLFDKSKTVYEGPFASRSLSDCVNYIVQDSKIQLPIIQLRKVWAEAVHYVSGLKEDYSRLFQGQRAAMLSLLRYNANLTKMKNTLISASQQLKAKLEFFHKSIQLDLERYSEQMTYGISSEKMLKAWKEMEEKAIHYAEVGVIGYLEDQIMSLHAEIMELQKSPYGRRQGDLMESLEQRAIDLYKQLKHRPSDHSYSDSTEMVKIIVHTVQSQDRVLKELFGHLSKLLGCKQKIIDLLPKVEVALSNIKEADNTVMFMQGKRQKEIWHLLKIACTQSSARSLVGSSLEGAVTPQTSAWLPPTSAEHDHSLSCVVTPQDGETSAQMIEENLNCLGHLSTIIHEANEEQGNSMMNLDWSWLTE

[7] = target: T3, Inhibitor of nuclear factor kappa-B kinase subunit beta (Homo sapiens) (UniProt O14920); conditions: at 0.1 µM
T3 sequence (whole entry): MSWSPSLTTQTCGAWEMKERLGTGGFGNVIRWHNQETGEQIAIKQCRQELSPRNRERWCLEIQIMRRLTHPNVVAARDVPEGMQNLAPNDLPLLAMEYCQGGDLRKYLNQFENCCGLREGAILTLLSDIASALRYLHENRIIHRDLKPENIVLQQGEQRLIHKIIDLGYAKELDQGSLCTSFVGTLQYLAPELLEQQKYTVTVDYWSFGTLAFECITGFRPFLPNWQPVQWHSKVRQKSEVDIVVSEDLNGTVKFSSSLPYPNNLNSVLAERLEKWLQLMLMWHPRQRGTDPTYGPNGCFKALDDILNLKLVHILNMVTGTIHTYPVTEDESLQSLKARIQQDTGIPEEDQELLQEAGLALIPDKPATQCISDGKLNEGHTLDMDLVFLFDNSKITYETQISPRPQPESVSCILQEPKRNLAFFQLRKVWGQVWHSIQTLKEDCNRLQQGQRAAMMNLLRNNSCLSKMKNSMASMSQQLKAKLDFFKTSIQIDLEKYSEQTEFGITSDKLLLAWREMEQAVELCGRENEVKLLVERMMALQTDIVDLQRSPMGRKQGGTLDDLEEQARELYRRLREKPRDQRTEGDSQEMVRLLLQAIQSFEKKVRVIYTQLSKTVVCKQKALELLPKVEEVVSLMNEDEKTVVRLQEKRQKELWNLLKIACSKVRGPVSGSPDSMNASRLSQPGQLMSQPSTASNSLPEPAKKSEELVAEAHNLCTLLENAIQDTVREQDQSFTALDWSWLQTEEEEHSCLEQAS

[8] = target: T3, Inhibitor of nuclear factor kappa-B kinase subunit beta (Homo sapiens); conditions: at 1 µM
[9] = target: T4, Inhibitor of nuclear factor kappa-B kinase subunit epsilon (Homo sapiens) (UniProt Q14164); conditions: at 0.1 µM
T4 sequence (whole entry): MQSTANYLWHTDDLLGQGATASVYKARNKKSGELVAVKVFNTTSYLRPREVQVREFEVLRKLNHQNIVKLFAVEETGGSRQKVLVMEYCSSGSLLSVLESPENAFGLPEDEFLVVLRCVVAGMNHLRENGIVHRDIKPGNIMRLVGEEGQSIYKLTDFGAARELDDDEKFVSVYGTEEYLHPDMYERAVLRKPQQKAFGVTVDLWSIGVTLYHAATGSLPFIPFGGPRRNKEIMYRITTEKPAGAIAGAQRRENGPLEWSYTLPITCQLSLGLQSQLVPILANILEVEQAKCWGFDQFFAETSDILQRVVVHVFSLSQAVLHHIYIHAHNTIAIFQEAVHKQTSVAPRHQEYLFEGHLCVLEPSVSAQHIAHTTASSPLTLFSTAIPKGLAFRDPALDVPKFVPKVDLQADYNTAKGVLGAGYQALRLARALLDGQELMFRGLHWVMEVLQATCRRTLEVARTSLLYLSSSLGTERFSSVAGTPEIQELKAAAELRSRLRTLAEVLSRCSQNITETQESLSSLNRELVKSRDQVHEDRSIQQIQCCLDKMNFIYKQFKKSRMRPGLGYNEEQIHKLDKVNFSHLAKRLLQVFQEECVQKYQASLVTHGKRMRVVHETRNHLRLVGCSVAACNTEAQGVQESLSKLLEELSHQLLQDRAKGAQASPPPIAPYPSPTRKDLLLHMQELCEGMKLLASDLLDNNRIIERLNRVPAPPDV

[10] = target: T4, Inhibitor of nuclear factor kappa-B kinase subunit epsilon (Homo sapiens); conditions: at 1 µM
[11] = target: T5, Serine/threonine-protein kinase Nek1 (Homo sapiens) (UniProt Q96PY6); conditions: at 0.1 µM
T5 sequence (whole entry): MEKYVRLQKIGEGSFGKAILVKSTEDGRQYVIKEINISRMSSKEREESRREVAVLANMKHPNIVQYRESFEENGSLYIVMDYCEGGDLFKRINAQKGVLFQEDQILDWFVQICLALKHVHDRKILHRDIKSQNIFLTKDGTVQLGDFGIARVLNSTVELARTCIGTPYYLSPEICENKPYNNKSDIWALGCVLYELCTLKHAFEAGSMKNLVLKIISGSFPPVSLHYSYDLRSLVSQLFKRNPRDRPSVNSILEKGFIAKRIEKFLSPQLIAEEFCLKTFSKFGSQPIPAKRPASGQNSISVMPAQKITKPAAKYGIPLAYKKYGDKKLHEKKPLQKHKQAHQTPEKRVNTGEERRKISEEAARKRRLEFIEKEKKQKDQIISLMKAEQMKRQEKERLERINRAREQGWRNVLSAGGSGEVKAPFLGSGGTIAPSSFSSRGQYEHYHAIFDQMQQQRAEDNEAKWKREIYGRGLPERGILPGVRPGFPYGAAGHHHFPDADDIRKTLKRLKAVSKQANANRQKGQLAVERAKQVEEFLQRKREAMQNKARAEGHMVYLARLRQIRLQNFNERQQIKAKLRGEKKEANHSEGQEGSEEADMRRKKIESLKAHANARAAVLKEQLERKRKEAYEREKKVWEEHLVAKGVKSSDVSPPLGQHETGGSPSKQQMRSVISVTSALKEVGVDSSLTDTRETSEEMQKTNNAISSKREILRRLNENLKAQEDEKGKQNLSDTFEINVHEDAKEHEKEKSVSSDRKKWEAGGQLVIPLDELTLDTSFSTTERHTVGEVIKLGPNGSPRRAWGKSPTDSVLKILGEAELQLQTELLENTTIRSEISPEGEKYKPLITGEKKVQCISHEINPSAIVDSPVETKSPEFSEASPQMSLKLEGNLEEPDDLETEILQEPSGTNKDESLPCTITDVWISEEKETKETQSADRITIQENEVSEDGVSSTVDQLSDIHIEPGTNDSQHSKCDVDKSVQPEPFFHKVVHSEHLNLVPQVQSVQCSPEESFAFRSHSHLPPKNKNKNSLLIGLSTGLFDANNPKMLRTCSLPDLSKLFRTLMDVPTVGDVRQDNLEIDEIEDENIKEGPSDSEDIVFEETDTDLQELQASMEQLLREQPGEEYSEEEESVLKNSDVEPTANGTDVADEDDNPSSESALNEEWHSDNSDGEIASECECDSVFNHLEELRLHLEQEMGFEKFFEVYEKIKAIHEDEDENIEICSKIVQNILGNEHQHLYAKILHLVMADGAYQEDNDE

[12] = target: T5, Serine/threonine-protein kinase Nek1 (Homo sapiens); conditions: at 1 µM
[13] = target: T6, Serine/threonine-protein kinase Nek2 (Homo sapiens) (UniProt P51955); conditions: at 0.1 µM
T6 sequence (whole entry): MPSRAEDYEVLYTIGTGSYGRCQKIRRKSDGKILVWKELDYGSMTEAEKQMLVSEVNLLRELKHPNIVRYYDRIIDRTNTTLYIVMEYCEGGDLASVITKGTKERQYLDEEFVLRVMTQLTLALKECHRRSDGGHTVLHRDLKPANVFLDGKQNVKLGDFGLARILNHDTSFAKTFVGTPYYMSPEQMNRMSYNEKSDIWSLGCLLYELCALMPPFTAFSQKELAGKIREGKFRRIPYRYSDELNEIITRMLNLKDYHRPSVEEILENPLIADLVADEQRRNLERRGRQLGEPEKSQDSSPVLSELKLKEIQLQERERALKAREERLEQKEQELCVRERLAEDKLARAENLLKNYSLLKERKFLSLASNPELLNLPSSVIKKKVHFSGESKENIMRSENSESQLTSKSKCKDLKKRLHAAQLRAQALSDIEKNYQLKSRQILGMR

[14] = target: T6, Serine/threonine-protein kinase Nek2 (Homo sapiens); conditions: at 1 µM
[15] = target: Serine/threonine-protein kinase Nek6 (Homo sapiens) (UniProt Q9HC98); conditions: at 0.1 µM
Chain of Serine/threonine-protein kinase Nek6 (Homo sapiens) (Q9HC98 whole entry): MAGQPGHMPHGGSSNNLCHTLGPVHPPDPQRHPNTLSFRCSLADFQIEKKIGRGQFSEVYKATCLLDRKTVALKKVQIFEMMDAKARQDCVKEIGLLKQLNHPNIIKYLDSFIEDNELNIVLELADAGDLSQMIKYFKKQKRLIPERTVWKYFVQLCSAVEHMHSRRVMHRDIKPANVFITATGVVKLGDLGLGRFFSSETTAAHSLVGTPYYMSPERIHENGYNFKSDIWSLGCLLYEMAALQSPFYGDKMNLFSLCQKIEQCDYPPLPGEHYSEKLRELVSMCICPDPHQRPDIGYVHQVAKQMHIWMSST

[16] = target: Serine/threonine-protein kinase Nek6 (Homo sapiens) (UniProt Q9HC98); conditions: at 1 µM
[17] = target: Serine/threonine-protein kinase Nek7 (Homo sapiens) (UniProt Q8TDX7); conditions: at 0.1 µM
Chain of Serine/threonine-protein kinase Nek7 (Homo sapiens) (Q8TDX7 whole entry, looked up): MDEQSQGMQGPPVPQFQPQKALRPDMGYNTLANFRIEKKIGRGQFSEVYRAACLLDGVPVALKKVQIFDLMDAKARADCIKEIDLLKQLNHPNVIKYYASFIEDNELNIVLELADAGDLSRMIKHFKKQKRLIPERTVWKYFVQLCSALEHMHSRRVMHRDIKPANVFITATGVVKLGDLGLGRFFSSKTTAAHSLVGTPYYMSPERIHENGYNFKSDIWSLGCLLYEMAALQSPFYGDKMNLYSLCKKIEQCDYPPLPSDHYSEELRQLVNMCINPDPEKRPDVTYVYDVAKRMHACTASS

[18] = target: Serine/threonine-protein kinase Nek7 (Homo sapiens) (UniProt Q8TDX7); conditions: at 1 µM
[19] = target: T7, Serine/threonine-protein kinase Nek9 (Homo sapiens) (UniProt Q8TD19); conditions: at 0.1 µM;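 further: reported value is the mean percent inhibition of NEK9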
T7 sequence (whole entry): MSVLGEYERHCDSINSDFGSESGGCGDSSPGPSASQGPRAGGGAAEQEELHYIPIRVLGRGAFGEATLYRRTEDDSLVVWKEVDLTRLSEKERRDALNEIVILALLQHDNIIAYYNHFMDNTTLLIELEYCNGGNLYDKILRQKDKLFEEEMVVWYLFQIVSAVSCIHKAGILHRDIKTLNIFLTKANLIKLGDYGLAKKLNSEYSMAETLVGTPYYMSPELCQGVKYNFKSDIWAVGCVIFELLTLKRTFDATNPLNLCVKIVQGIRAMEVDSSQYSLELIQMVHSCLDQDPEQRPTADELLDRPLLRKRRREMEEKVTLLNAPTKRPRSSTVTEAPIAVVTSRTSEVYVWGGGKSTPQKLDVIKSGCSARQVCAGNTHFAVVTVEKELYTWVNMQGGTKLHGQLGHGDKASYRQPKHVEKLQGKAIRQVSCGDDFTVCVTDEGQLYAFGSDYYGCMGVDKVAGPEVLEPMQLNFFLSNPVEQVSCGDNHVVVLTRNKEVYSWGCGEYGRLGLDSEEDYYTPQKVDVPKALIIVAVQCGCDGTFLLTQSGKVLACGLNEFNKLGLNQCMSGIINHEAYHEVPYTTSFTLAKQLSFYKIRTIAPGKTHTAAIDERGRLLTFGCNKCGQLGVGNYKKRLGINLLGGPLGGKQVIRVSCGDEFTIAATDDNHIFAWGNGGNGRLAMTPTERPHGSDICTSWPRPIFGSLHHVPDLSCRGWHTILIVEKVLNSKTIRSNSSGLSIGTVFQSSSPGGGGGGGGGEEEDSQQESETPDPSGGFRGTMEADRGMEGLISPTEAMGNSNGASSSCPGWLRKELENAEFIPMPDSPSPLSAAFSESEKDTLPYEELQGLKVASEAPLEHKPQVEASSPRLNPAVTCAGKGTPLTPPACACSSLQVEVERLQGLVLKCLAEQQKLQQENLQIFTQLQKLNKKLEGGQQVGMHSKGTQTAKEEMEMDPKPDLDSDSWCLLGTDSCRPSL

Chain of Sphingosine kinase 1 (Homo sapiens) (Q9NYA1 whole entry): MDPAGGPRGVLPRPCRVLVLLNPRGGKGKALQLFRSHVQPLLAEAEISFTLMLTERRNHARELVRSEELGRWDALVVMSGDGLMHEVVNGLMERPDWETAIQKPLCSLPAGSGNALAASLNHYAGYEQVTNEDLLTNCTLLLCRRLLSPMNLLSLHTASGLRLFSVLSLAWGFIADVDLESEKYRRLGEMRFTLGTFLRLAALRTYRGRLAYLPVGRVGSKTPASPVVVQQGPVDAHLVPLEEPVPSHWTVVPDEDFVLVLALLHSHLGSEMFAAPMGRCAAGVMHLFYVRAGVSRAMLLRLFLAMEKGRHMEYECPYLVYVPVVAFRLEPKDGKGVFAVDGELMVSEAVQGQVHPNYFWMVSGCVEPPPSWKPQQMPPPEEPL

SMILES	inhibition [1] [%]	inhibition [2] [%]	inhibition [3] [%]	inhibition [4] [%]	inhibition [5] [%]	inhibition [6] [%]	inhibition [7] [%]	inhibition [8] [%]	inhibition [9] [%]	inhibition [10] [%]	inhibition [11] [%]	inhibition [12] [%]	inhibition [13] [%]	inhibition [14] [%]	inhibition [15] [%]	inhibition [16] [%]	inhibition [17] [%]	inhibition [18] [%]	inhibition [19] [%]
NC(=O)c1ccc(-c2nc(-c3ccccn3)c(-c3ccc4c(c3)OCO4)[nH]2)cc1	-3.93	-0.17	-0.84	2.1	4.61	7.62	3.19	3.61	3.15	4.06	1.34	3.26	2.44	2.69	2.04	4.68	2.26	1.68	6.53
CCn1c(-c2nonc2N)nc2ccncc21	-0.31	-1.06	0.26	-4.19	-5.18	-7.12	5.3	3.24	3.33	0.86	1.01	0.07	2.29	1.09	2.53	-2.93	3.2	2.01	0.35
